{"source": "PubChem BioAssay (NCATS)", "note": "Inconclusive results are not listed. Entries that show only a call come without a potency. The source made the active and inactive calls. Calls follow the shape of the dose curve; as a rule, active = well fitted inhibition curve with a large enough effect; inconclusive = small, poorly fitted or top-dose-only effect; inactive = no such curve, though single readings can be large or run the other way. Potency is read from the fitted curve at half-maximal effect.", "data": [{"test": "qHTS to identify inhibitors of the type 1 interferon - major histocompatibility complex class I in skeletal muscle: primary screen against the NCATS Mechanism Interrogation Plate v5.0 (MIPE) Libary (AID 1347411); also: nearly all actives have a fitted effect of over 65% in size", "settings": "iHSKM cells + IFN-b, HiBiT-tagged MHC-I luminescence, 24 h; series mostly up to 45.8 µM", "excerpt": "Assay Submitter (PI): Travis B. Kinder Ph.D. & James Inglese Ph.D.\nAssay Development and Screening Technology Laboratory (ADST)\nNational Center for Advancing Translational Sciences (NCATS), Rockville, MD\nNational Institute of Health (NIH), Bethesda, Maryland\nIdiopathic inflammatory myopathies, collectively referred to as myositis, are a group of rare autoimmune diseases characterized by skeletal muscle inflammation, weakness, and usually accompanied by systemic pathologies of the skin, lungs, or vasculature. Current immunosuppressive therapies and glucocorticoids are often not curative and are accompanied by harsh side effects, especially in children with juvenile myositis. We initiated a drug repurposing and development program to identify more targeted, less toxic therapeutics to treat myositis. Although its cause is not known, muscle from a subset of patients have an abundance of the inflammatory type 1 interferon (IFN) and a down-stream product major histocompatibility complex class I (MHC class I), which are both thought to contribute to damage and weakness. We conducted quantitative high throughput screening on 6,576 compounds (4,679 unique) through a series of cell-based assays to identify those that inhibit the IFN-stimulated expression of MHC class I in muscle precursor cells (myoblasts). The compound identification and evaluation strategy utilized a primary screen with reporter-tagged MHC class I in genome-engineered myoblasts, ATP content counter screen for viability, HLA-ABC immunofluorescence secondary screen, and HLA-B RT-qPCR tertiary screen.\nThe primary screen utilized CRISPR/Cas9 genome-engineering of immortalized human myoblasts, C25cl48, where a pro-luminescent reporter HiBit was fused to the C-terminus of endogenous MHC class I allele HLA-B*08:01 (HLA-B HiBit myoblasts). HiBit is an 11 amino acid fragment of NanoLuc luminescent reporter (Promega Corporation), and when complexed to the larger LgBit fragment, the reconstituted enzyme produces light in the presence of furimazine substrate (Schwinn et al., 2018). Briefly, HLA-B HiBit myoblasts were plated into 1536-well plates, treated with 4.0 ng/ml human IFN-beta and 2,480 compounds from the NCATS Mechanism Interrogation Plate v5.0 (MIPE5.0) in an 11-point, 1:3 titration with a high final concentration of 46 uM. After 24 hrs of treatment, cells were assayed by Nano-Glo HiBiT Lytic Detection System (Promega) and luminescence measured by a ViewLux 1430 Ultra HTS (Perkin Elmer).\nSchwinn MK, Machleidt T, Zimmerman K, Eggers CT, Dixon AS, Hurst R, Hall MP, Encell LP, Binkowski BF, Wood K V. 2018. CRISPR-Mediated Tagging of Endogenous Proteins with a Luminescent Peptide. ACS Chem Biol 13:467-474. doi:10.1021/acschembio.7b00549\nPROTOCOL TABLE (as described by Inglese et al., 2007)\nSEQUENCE No. (e.g., 1, 2, 3, etc.); […] (e.g., Cells, Incubation, Reagent, etc.); VALUE; DESCRIPTION\n1a; Cells; 5 uL; Use a Multidrop Combi (Thermo Scientific) to seed 300 cells/well into 24 Greiner 1536 well white/solid bottom, high base, TC plates in 5 ul/well of iHSKM growth medium (GM) without dexamethasone into columns 1+2. Add metal lids with gas-exchange holes\n1b; Cells; 5 uL; Use a Multidrop Combi (Thermo Scientific) to seed 300 cells/well into 24 Greiner 1536 well white/solid bottom, high base, TC plates in 5 ul/well of iHSKM GM without dexamethasone + 4 ng/ml IFN-b into columns 3 - 48. Add metal lids with gas-exchange holes\n2; Incubate; 1 hr; Incubate at 37 C, 5% CO2, 95% RH\n3; Compounds; 23 nl; Use Pin Tool (Wako) to transfer DMSO control, ruxolitinib IFN-b inhibitor control [High Concentration = 80 uM final, 16-pt, 1:2 in duplicate], and library compounds in DMSO\n4; Incubate; 24 hrs; Incubate at 37 C, 5% CO2, 95% RH\n5; Dispense; 2.5 ul; Use BioRAPTR FRD (Beckman Coulter) to add HiBit lytic reagent\n6; Incubate; 10 min; Incubate in the dark at ambient temperature for lysis\n7; Detector; 5 sec; Measure luminescence with ViewLux 1430 Ultra HTS (Perkin Elmer). […]", "values": [{"compound": "N[C@@H]1C[C@H]1c1ccccc1", "Potency": "inactive"}, {"compound": "CN(C)[C@@H]1C(=O)C(C(N)=O)=C(O)[C@@]2(O)C(=O)C3=C(O)c4c(O)cccc4[C@@](C)(O)[C@H]3C[C@@H]12", "Potency": "inactive"}, {"compound": "O=c1[nH]c2ccccc2n1CCCN1CCC(n2c(=O)[nH]c3cc(Cl)ccc32)CC1", "Potency": "inactive"}, {"compound": "C[C@]12CCC(=O)C(O)=C1CC[C@@H]1[C@@H]2CC[C@]2(C)C(=O)CC[C@@H]12", "Potency": "inactive"}, {"compound": "NCC1(CC(=O)O)CCCCC1", "Potency": "inactive"}, {"compound": "O=C(O)C(=O)c1cn(Cc2ccccc2)c2ccc(-c3ccc(OC(F)(F)F)cc3)cc12", "Potency": "inactive"}, {"compound": "Cn1c(CCCC(=O)O)nc2cc(N(CCCl)CCCl)ccc21", "Potency": "inactive"}, {"compound": "Cn1cc(C2=C(c3cn(C4CCN(Cc5ccccn5)CC4)c4ccccc34)C(=O)NC2=O)c2ccccc21", "Potency": "inactive"}, {"compound": "CN(C)CCN(C)CCc1ccc(Cl)c(Cl)c1", "Potency": "inactive"}, {"compound": "CNC(=O)c1ccc(N2C(=S)N(c3ccc(C#N)c(C(F)(F)F)c3)C(=O)C23CCC3)cc1F", "Potency": "inactive"}, {"compound": "COC1(CS(=O)c2ccccc2)CCN(CCc2c[nH]c3ccc(F)cc23)CC1", "note": "(stereo unspecified)", "Potency": "inactive"}, {"compound": "C[C@@H]1O[C@@H](O[C@H]2C[C@@H](O)[C@]3(CO)[C@H]4[C@H](O)C[C@]5(C)[C@@H](C6=CC(=O)OC6)CC[C@]5(O)[C@@H]4CC[C@]3(O)C2)[C@H](O)[C@H](O)[C@H]1O", "Potency": "37 nM (active)"}, {"compound": "CNCC(O)c1ccc(O)cc1", "note": "(stereo unspecified)", "Potency": "inactive"}, {"compound": "COC[C@@H](NC(C)=O)C(=O)NCc1ccccc1", "Potency": "inactive"}, {"compound": "N[C@@H](Cc1ccc(N(CCCl)CCCl)cc1)C(=O)O", "Potency": "inactive"}, {"compound": "Cc1cc(SCc2sc(-c3ccc(C(F)(F)F)c(F)c3)nc2C)ccc1OCC(=O)O", "Potency": "inactive"}, {"compound": "C#CCN(C)[C@H](C)Cc1ccccc1", "Potency": "inactive"}, {"compound": "NN=C(N)N", "Potency": "inactive"}, {"compound": "Cc1cccc(C)c1NC(=O)CN1CCCC1=O", "Potency": "inactive"}, {"compound": "O=P1(NCCCl)OCCCN1CCCl", "note": "(stereo unspecified)", "Potency": "inactive"}, {"compound": "CC(O)(CS(=O)(=O)c1ccc(F)cc1)C(=O)Nc1ccc(C#N)c(C(F)(F)F)c1", "note": "(stereo unspecified)", "Potency": "inactive"}]}]}
